Reference: PubChem BioAssay AID1259422 (The Scripps Research Institute Molecular Screening Center, 2018)
Where “and” joins values, the source holds several entries; their conditions need not be identical. Identical values can stand only once. In all, about 640,000 compounds went through this assay and about 9,300 (1.5%) were called active. Many of the other results were omitted from the sample, so actives are more common in it than they were. Values without a mark were called inactive. No stated cut-off is given here; in the data, active means inhibition above about 32%; inactive means the rest.

experiment: TEAD-YAP interaction inhibition, primary screen, TEAD-YAP interaction inhibitor project, luminescence, HEK-TIYL cells (AID 1259422); conditions: TEAD-Gal4/YAP UAS-luciferase luminescence, at 9.12 µM, hits give high values;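 further: 0% = median of test compound wells and 100% = reference inhibitor wells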

Row | SMILES | inhibition
1 | COc1ccc([N+](=O)[O-])cc1NC(=O)c1cnc(N2CCN(c3ncccn3)CC2)c2ccccc12 | 36.3% (active)
2 | COc1ccccc1C(=O)Nc1nc(-c2ccccc2)c(C)s1 | -3.33%
3 | O=S1(=O)Nc2cccc3cccc1c23 | 9.46%
4 | Fc1ccc(Nc2nc(NCC3CCCO3)c3ccccc3n2)cc1 (stereo unspecified) | 42.1% (active)
5 | Nc1ccc2c(c1)C(=O)C(=O)c1cc(N)ccc1-2 | 99% (active)
6 | CCOC(=O)C1(CO)NC(c2ccc(O)cc2)C2C(=O)N(C)C(=O)C21 (stereo unspecified) | -8.15%
7 | Cc1ccc(-n2ncc3c(N4CCN(C)CC4)ncnc32)c(C)c1 | -7.59%
8 | CCn1nc(C)c(CN2CCOc3ccc(C(O)c4cccnc4)cc3C2)c1C (stereo unspecified) | 36.6% (active)
9 | CC1CCCC(NC(=O)CCCn2nnc3ccccc3c2=O)C1C (stereo unspecified) | -2.4%
10 | O=C(CSc1nc2ccccc2s1)Nc1ccc(O)c(C(=O)O)c1 | -2.73%
11 | COc1ccc(/C=C2/SC(=O)N(CCCC(=O)Nc3ccc(C(=O)O)cc3)C2=O)cc1 | 80.5% (active)
12 | Nc1nc2nonc2nc1Nc1ccccc1 | 10.4%
13 | Cc1cccc2c1[nH]c1nc(N/N=C\c3ccc(O)cc3)nnc12 | -16.6%
14 | Cc1cc(C)nc(/N=C(\N)Nc2ccc(Br)cc2)n1 | 1.37% and -0.43%
15 | CC(=O)Nc1ccc(Nc2ncnc3nc(-c4c(C)noc4C)[nH]c23)cc1 | -7.16%
16 | O=C(Nc1ccc2c(c1)OCCO2)Nc1nnc(N2CCCCCC2)s1 | -9.25%
17 | COc1ccc(S(=O)(=O)NCCN)cc1 | 4.56%
18 | COc1ccc(-n2nc3c(c2NC(=O)c2cccc(OC)c2OC)CS(=O)C3)cc1 (stereo unspecified) | -1.38%
19 | O=C(NCCc1ccc(O)cc1)c1csc(Nc2ccc(N3CCOCC3)cc2)n1 | 39.4% (active)
20 | Cc1ccc(C)c2nc(SCC(=O)N3CC(=O)Nc4ccccc43)c(C#N)cc12 | -2.34%
21 | COc1ccc(C(=O)N=c2sc3cc4c(cc3n2C)OCCO4)cc1OC | -1.41%
22 | O=C(c1ccccc1Cl)N1CCCCC1 | 2.65%
23 | COc1ccc(-c2nc3ncnc(Nc4ccccc4)c3[nH]2)cc1 | 0.52%
24 | O=C(CSc1nnc(NC(=O)C2CCC2)s1)NCc1cccs1 | 5.18%

Row | SMILES | inhibition
25 | O=[N+]([O-])c1cccc(S(=O)(=O)NNc2ccccc2)c1 | 2.84%
26 | Cc1ccc(Nc2ncccc2C(=O)N2CCCC2)c(C)c1 | -3.43%
27 | CCc1ccc2oc(-c3ccc(NC(=O)c4ccccc4[N+](=O)[O-])cc3)nc2c1 | -50.9%
28 | COC(=O)C1C(=O)NC(SCC(=O)Nc2ccc(OC)cc2)=C(C#N)C1c1ccc(C)cc1 (stereo unspecified) | -9.22%
29 | COc1ccc(-n2nnnc2SCc2nc(N)nc(N3CCOCC3)n2)cc1 | -11.4%
30 | CCOC(=CNc1ccc2nsnc2c1)OCC | -2.05%
31 | CCOC(=O)c1c(/N=C/c2cccc(OC)c2OC)sc2c1CCN(CC)C2 | 4.12%
32 | CCOc1cc(/C=C(\C#N)c2nc3ncc(Br)cc3[nH]2)ccc1O | -0.3%
33 | Cc1csc2nc(-c3ccc(NC(=O)COc4ccccc4)cc3)cn12 | 78.2% (active)
34 | Cc1ccc(S(=O)(=O)N2CCCC2C(=O)NCCO)cc1 (stereo unspecified) | -1.16%
35 | Cc1cc(C(=O)Nc2ccccc2C(F)(F)F)ccc1[N+](=O)[O-] | -8.76%
36 | COc1ccc(OC)c(NC(=O)CSc2nc3cc(OC)ccc3cc2C#N)c1 | 6.71%
37 | Cc1ccc(CC(=O)Nc2ccc(Cl)c([N+](=O)[O-])c2)cc1 | -2.28%
38 | CC1=C(C(=O)OC(C)C)C(c2cccs2)C2=C(CC(c3ccco3)CC2=O)N1 (stereo unspecified) | 60.2% (active)
39 | CCOC(=O)C1CCN(c2nc(-c3cccnc3)nc3c2CN(S(C)(=O)=O)CC3)CC1 | 9.38%
40 | OCCN1CCN(C(c2ccc(F)cc2)c2ccc3cccnc3c2O)CC1 (stereo unspecified) | 87.9% (active)
41 | COc1ccc(-c2cn3cc(C(=O)O)ccc3n2)cc1 | 15.8%
42 | CCn1ccc(C(=O)Nc2sccc2C(=O)NC)n1 | 10.4%
43 | COC(=O)c1c(C)oc2c1cc(NS(=O)(=O)c1ccc(Cl)cc1)c1ccccc12 | 11.4%
44 | c1ccc(Nc2nc(Nc3ccc(N4CCOCC4)cc3)nc3nc[nH]c23)cc1 | 24.1%
45 | O=C(NC(=O)c1ccccn1)NC(c1ccccc1)c1ccccc1 | -3.05%
46 | CC(NC(=O)CCc1ccccc1)c1nnc2n1CCN(Cc1cccc(F)c1F)CC2 (stereo unspecified) | -34.9%
47 | Ic1ccc2ncnc(NCCc3ccccc3)c2c1 | 32.8% (active)
48 | CC(C)n1cnc2c(NCCCN3CCCC3=O)nc(Nc3ccc(-n4ccnc4)cc3)nc21 | 44.4% (active)

Row | SMILES | inhibition
49 | COc1c(C(=O)Nc2ccc(NC(C)=O)cc2)ccc2ccccc12 | -28.1%
50 | CCC(C)NC(=O)c1ccc(S(=O)(=O)c2ccc(OC)cc2)c([N+](=O)[O-])c1 (stereo unspecified) | 32.4% (active)
51 | c1coc(-c2ccc3cnc(Nc4ccc(-n5cnc(N6CCOCC6)n5)cc4)nc3c2)n1 | -7.9%
52 | Cc1nc2sccn2c1C(=O)NCc1cccc(Cl)c1 | 12.9%
53 | CNC(=O)c1ccccc1Nc1cc(NC(=O)C2(c3ccccc3)CC2)ncc1C(F)(F)F | -1.5%
54 | COc1ccc(OCCSc2nnc3nc(C)cc(C)n23)cc1 | 0.54%
55 | COc1ccc(OC)c(/C=N/NC(=O)COc2ccc(Br)cc2)c1 | -1.77%
56 | O=C(NCCOc1ccccc1)c1cnc(NCCCN2CCCC2=O)s1 | -45.5%
57 | CN(CC(=O)N1CCOCC1)c1ncnc2scc(-c3ccc(F)cc3)c12 | 2.08%
58 | Cc1cc(/C=C2/NC(=O)NC2=O)c(C)n1-c1ccc(Cl)cc1 | 4.42%
59 | O=C(C(Cc1ccccc1)NS(=O)(=O)c1cccs1)N1CCc2ccccc21 (stereo unspecified) | 7.02%
60 | CCc1ccc(N/C(N)=N/c2nc(C)cc(C)n2)cc1 | 23.8%
61 | c1ccc(-c2cc(NCCCn3ccnc3)nc(-c3ccccn3)n2)nc1 | 54.3% (active)
62 | Cc1c(C(=O)NCC2CCCO2)sc2ncn(Cc3ccccc3F)c(=O)c12 (stereo unspecified) | 2.38%
63 | CC1=CCC(C(=O)O)C(C(=O)Nc2nc3ccc(C)cc3s2)C1 (stereo unspecified) | -1.36%
64 | CCCn1nnnc1NC(=O)c1ccc(-c2cccc(Cl)c2)o1 | -16.9%
65 | COc1cc(OC)nc(Oc2cccnc2/C=N/Nc2ccccc2[N+](=O)[O-])n1 | -11.9%
66 | O=C(O)CCC(=O)N1CCC(c2nc3ccc(Cl)cc3[nH]2)CC1 | 1.09%
67 | O=C1c2ccccc2C(=O)N1CCC(=O)N1c2ccccc2Sc2ccccc21 | -5.51%
68 | Cc1ccc2[nH]c3c(=O)n(N)cnc3c2c1 | -5.24%
69 | COc1ccccc1N1CCN(/N=C(\C)c2cccs2)CC1 | -19.5%
70 | CCOc1ccc(S(=O)(=O)Nc2ccc(Cl)cc2C)cc1 | 53% (active)
71 | Cc1ccnc(NC(c2ccc3cccnc3c2O)c2c(F)cccc2Cl)c1 (stereo unspecified) | 34.7% (active)
72 | O=C(/C=C/c1ccc(F)cc1)NCCCCNC(=O)/C=C/c1ccc(F)cc1 | -6.73%

Row | SMILES | inhibition
73 | c1ccc(Cc2nn3c(Cn4cnc5ccccc54)nnc3s2)cc1 | 6.31%
74 | CCCCC(=O)NC(c1ccco1)c1ccc2cccnc2c1O (stereo unspecified) | 26.7%
75 | CCc1nc2sc(C(c3ccc(F)cc3)N3CCCC3)c(O)n2n1 (stereo unspecified) | -0.93%
76 | COc1ccc(OC(C)C(=O)Nc2ccc3ccccc3c2)cc1 (stereo unspecified) | 39.1% (active)
77 | Cn1c(=O)c(=O)n(C)c2cc(S(=O)(=O)N3CCCc4ccccc43)ccc21 | -1.32%
78 | O=C(NCCOc1ccccc1)c1cnc(N2CCCC2CO)s1 (stereo unspecified) | 81.8% (active)
79 | CCOc1cc2c(cc1OCC)C(c1cc(OC)ccc1OC)NCC2 (stereo unspecified) | 6.48%
80 | CC1=NN(c2ccccc2)C(=O)C1Cl (stereo unspecified) | 17%
81 | CN1CCN(C(=O)c2cc(-c3cccs3)n(CC(=O)N3CCC(O)CC3)n2)CC1 | -2.96%
82 | O=C(N/N=C\c1cccc([N+](=O)[O-])c1)c1ccccc1I | -11.5%
83 | COC1CCN(c2ncn(-c3ccc(Nc4nccc(-c5cncc(N6CCOCC6)c5)n4)cc3)n2)CC1 | 51.5% (active)
84 | Cc1ccc2c(c1)-c1c(cnn1CC(=O)NCCCN1CCCCCC1)CO2 | 4.66%
85 | FC(F)(F)c1cccc(N2N=C(/C=C/c3ccccc3)CC2c2ccccc2)c1 (stereo unspecified) | -3.08%
86 | O=C1CCCN1CCCNc1cc(N2CCN(c3ccccn3)CC2)ncn1 | 6.77%
87 | Fc1cc(-c2nc(Nc3ccc(CN4CCOCC4)cc3)ncc2F)cc(N2CCOCC2)c1 | 74.6% (active)
88 | CCOC(=O)C1=CN(Cc2ccc(F)cc2)C=C(C(=O)OCC)C1c1ccc(Cl)cc1 | 1.74%
89 | CN1CCN(c2ccc(-c3nc4ccc(C(=O)NCc5ccccc5)cc4s3)cc2)CC1 | 3.92%
90 | O=C(Cn1cnc2ccccc21)N/N=C/c1ccc(Cl)c(Cl)c1 | 1.91%
91 | Cc1ccc2oc(-c3ccc(C)c(NC(=O)c4ccc([N+](=O)[O-])o4)c3)nc2c1 | -28.6%
92 | CCc1ccccc1N1C(=O)NC(=O)/C(=C\c2cc(C)n(-c3cccnc3)c2C)C1=O | -3.42%
93 | Oc1ccc(CCNc2nc(Nc3ccc(N4CCOCC4)cc3)nc3c2ncn3-c2ccccc2)cc1 | 9.04%
94 | CC(Oc1ccc(Cl)cc1Cl)C(=O)Nc1ccc(C(=O)O)cc1 (stereo unspecified) | 11.5%
95 | CC(=O)NC(c1ccccc1)c1ccc2cccnc2c1O (stereo unspecified) | 82.8% (active)
96 | COc1ccc(Cl)cc1Nc1ncnc2c1c(-c1ccccc1)cn2-c1ccc(C)cc1 | -0.75%
